MITF TRPM1 HTS: activators of MITF-driven TRPM1 promoter reporter, primary screen, cell-based, SK-MEL-5, luciferase, single point; SK-MEL-5 TRPM1-promoter luciferase, 24 h; % of positive control, neutral wells = 0; activation, % at 12.5 µM; actives 0.75% (n = 300,000);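 active means mean activation of at least 80% with every replicate also reaching 80%; inconclusive means mean reaches 80% but some replicate falls short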;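 further: 0% = neutral control wells and 100% = parthenolide positive control wells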
FXN GAA850 act: FXN promoter activators, primary screen, cell-based, luciferase luminescence, HEK293 lucGAA850; HEK293 lucGAA850 FXN promoter luciferase reporter, 24 h; percent of 10 µM SAHA response; activation, % at 6 µM; actives 0.56% (n = 360,000);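 active means activation above the average of all compounds screened plus 3 SD, cutoff fixed separately per campaign, cut at about 7.5% in these data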;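 further: 0% = DMSO wells and 100% = 10 µM SAHA wells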
Wnt act: Wnt/beta-catenin pathway activators, primary screen, cell-based, plate reader, single point; Wnt/beta-catenin reporter cell assay, activator; activation, % at 9.35 µM; actives 1.2% (n = 300,000); in the data active means activation above about 30%, passing the limit was not always enough; inconclusive means no clear call, values can overlap the other calls;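 further: 0% = neutral control wells and 100% = positive control wells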
esBAF inh: Bmi1 luciferase reporter increase in mESCs, primary screen, esBAF inhibitor project, mouse ES cells, Bmi1 luciferase knock-in, single point | reporter increase, % at 12.5 µM | AID 602393, 2012 | 24 h; 100% = twice the neutral-well signal | actives 2% (n = 350,000); in the data active means activation above about 40%; inconclusive means no clear call, values can overlap the other calls;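 further: 0% = median of the plate's neutral control wells and 100% = double that signal; a rise in the Bmi1 reporter signal indicates esBAF inhibition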
Numbers without * were called inactive. Shown are actives, neighbours in structure and some others; about 2.8% of the full set was active somewhere.

Screening COc1cccc2cc(C(=O)OCC(=O)NC3CCCC(C)C3C)c(=O)oc12 (stereo unspecified) returned MITF TRPM1 HTS 56, FXN GAA850 act 2, Wnt act -4 and esBAF inh 64*.
For CN1CCN(C(=O)C[C@H]2C[C@@H]3c4cc(NC(=O)Nc5ccc(F)cc5)ccc4O[C@@H]3[C@@H](CO)O2)CC1 the results were esBAF inh 3.
For O=C(NCCc1ccccc1)c1ccc2c(c1)OCCO2 the results were MITF TRPM1 HTS -88, FXN GAA850 act -16, Wnt act -2 and esBAF inh -85.
C[C@H]1CN([C@@H](C)CO)S(=O)(=O)c2ccc(-c3cccnc3)cc2O[C@@H]1CN(C)Cc1ccncc1 was read as esBAF inh -4.
For CO[C@H]1CN(C)C(=O)c2ccc(NC(C)=O)cc2OC[C@H](C)N(C(=O)C2CC2)C[C@H]1C the results were esBAF inh 4.
CC(C)n1nnnc1SCC(=O)N1N=C(c2cccs2)CC1c1cccs1 (stereo unspecified) was read as MITF TRPM1 HTS 60, FXN GAA850 act 4, Wnt act 5 and esBAF inh 71*.
For COc1ccc(/C=C/C(=O)OCCNC(=O)c2ccncc2)cc1OC the results were MITF TRPM1 HTS -1, FXN GAA850 act 1 and Wnt act 0.
Screening O=C(NC(=S)Nc1ccccc1Cl)c1ccco1 returned MITF TRPM1 HTS 50, FXN GAA850 act 3, Wnt act 2 and esBAF inh 58*.
`CC(C)c1ccc(NC(=O)COc2ccccc2)cc1` gave MITF TRPM1 HTS 66, FXN GAA850 act 1, Wnt act -2 and esBAF inh 79*.
Screening CNc1nc(-c2ccc(Cl)cc2)cs1 returned MITF TRPM1 HTS inconclusive, FXN GAA850 act 3 and esBAF inh 52*.
Screening Clc1ccc(Nc2nc(-c3ccncc3)cs2)cc1 returned MITF TRPM1 HTS 76, FXN GAA850 act 5 and esBAF inh 29.
For Cc1cc(C(=O)Nc2ccccc2)oc1C the results were MITF TRPM1 HTS 113* and FXN GAA850 act 1.
COc1ccc(NC(=O)N[C@@H]2CC[C@@H](CCNC(=O)Cc3ccncc3)O[C@@H]2CO)cc1 was read as esBAF inh 3.
Screening C[C@@H]1CN([C@@H](C)CO)C(=O)c2cc(NC(=O)Cc3ccccc3)ccc2O[C@@H]1CN(C)Cc1ccc2c(c1)OCO2 returned esBAF inh 4.
For CC(C)(C)SCCNC(=O)COc1ccccc1 the results were MITF TRPM1 HTS 24, FXN GAA850 act 2 and esBAF inh 16.
Screening Cc1ccccc1OCC(=O)Nc1sc2c(c1C#N)CCC2 returned MITF TRPM1 HTS 36, FXN GAA850 act 0, Wnt act -1 and esBAF inh 47*.
O=C(NN=Cc1ccccc1Cl)c1ccccc1 was read as FXN GAA850 act 2 and Wnt act 63*.
Screening O=C(N[C@H]1CC[C@H](CCn2cc(C3CC3)nn2)O[C@H]1CO)c1cccnc1 returned esBAF inh -3.
C[C@H]1CN([C@@H](C)CO)C(=O)c2cccc(NS(=O)(=O)c3ccccc3)c2O[C@@H]1CN(C)Cc1ccc(C(=O)O)cc1 was read as esBAF inh 1.
Screening COc1ccc(C(=O)Nc2nc3ccccc3[nH]2)cc1S(=O)(=O)N1CCCC1 returned MITF TRPM1 HTS 10, FXN GAA850 act 3, Wnt act 5 and esBAF inh 45*.
`COc1cc(O)c2c(=O)c3c(O[C@H]4O[C@@H](CO)[C@H](O)[C@@H](O)[C@@H]4O)ccc(O)c3oc2c1` gave MITF TRPM1 HTS -4, FXN GAA850 act 0, Wnt act 4 and esBAF inh -4.
`C[C@@H]1CN([C@@H](C)CO)C(=O)c2cc(NS(=O)(=O)c3cccs3)ccc2O[C@@H](C)CCCCO[C@H]1CN(C)C(=O)Cc1ccccc1` gave esBAF inh 7.
`C[C@H](CO)N1C[C@H](C)[C@H](CN(C)C(=O)C2CCCCC2)OCCCC[C@H](C)Oc2ccc(NC(=O)CCC(F)(F)F)cc2C1=O` gave esBAF inh 4.
Screening C[C@@H]1CN([C@@H](C)CO)S(=O)(=O)c2ccc(-c3cccc(F)c3)cc2O[C@@H]1CN(C)C(=O)C1CC1 returned esBAF inh -6.
`C[C@H](CO)N1C[C@H](C)[C@@H](CN(C)Cc2ccc(C(=O)O)cc2)Oc2ccc(NC(=O)CCC(F)(F)F)cc2C1=O` gave esBAF inh -6.
`O=[N+]([O-])c1ccc2c(c1)/C(=N\O)c1ccccc1-2` gave MITF TRPM1 HTS 1, FXN GAA850 act -2, Wnt act 0 and esBAF inh 9.
Screening COc1cccc(S(=O)(=O)N2CC[C@@H]3[C@H]2c2cc(C#Cc4cccnc4)ccc2N(C)[C@H]3CO)c1 returned esBAF inh 10.
`O=C(Nc1ccc2c(c1)oc1ccccc12)c1ccc2c(c1)OCO2` gave FXN GAA850 act 3 and esBAF inh 39.
`CCOc1ccccc1Nc1nc(-c2sc(NC(=O)c3cccc(Cl)c3)nc2C)cs1` gave MITF TRPM1 HTS 16, FXN GAA850 act 0, Wnt act 0 and esBAF inh 64*.
Screening Cc1ccc(-c2cc(-c3ccc(C)cc3O)[nH]n2)cc1 returned MITF TRPM1 HTS inconclusive, FXN GAA850 act 2, Wnt act 16 and esBAF inh 36.
`CO[C@@H]1CN(C)C(=O)c2cc(NC(=O)C3CCCCC3)ccc2OC[C@H](C)N(C)C[C@H]1C` gave esBAF inh -1.
Cc1cccc(Nc2nc3c(s2)CCCC3)c1 was read as MITF TRPM1 HTS 103*, FXN GAA850 act 7 and Wnt act 65*.
For Cc1ccnc(NC(=O)CNC(=O)c2ccc(C)s2)c1 the results were MITF TRPM1 HTS 21, FXN GAA850 act 2, Wnt act -1 and esBAF inh inconclusive.
Screening COc1cccc2cc(NC(=O)C3CCCCC3)c(=O)oc12 returned MITF TRPM1 HTS 110*, FXN GAA850 act 4 and esBAF inh 23.
For CC1CCCC(C)N1C(=O)c1cc(-c2ccc3c(c2)OCO3)on1 (stereo unspecified) the results were MITF TRPM1 HTS 95*, FXN GAA850 act 4, Wnt act 1 and esBAF inh 56*.
Screening CCOc1ccc2cc(/C=C/C(=O)c3ccco3)c(Cl)nc2c1 returned FXN GAA850 act 3 and esBAF inh 57*.

Compound activity (PubChem)
